# Results taken from PMC5540273 (PLoS ONE, 2017).
# Assays:
# Conditions in all cases: concentration: 1 μM, replicates: in singlicate; n = 1
# EPHB6 = system: EPHB6
# ERBB2 = system: ERBB2
# ERBB3 = system: ERBB3
# ERBB4 = system: ERBB4
# ERK1 = system: T1, ERK1
# T1 construct: gene MAPK3
# ERK2 = system: T2, ERK2
# T2 construct: gene MAPK1
# ERK3 = system: T3, ERK3
# T3 construct: gene MAPK6
# ERK4 = system: T4, ERK4
# T4 construct: gene MAPK4
# ERK5 = system: T5, ERK5
# T5 construct: gene MAPK7
# ERK8 = system: T6, ERK8
# T6 construct: gene MAPK15
# ERN1 = system: ERN1
# FAK = system: T7, FAK
# T7 construct: gene PTK2
# FER = system: FER
# FES = system: FES
# FGFR1 = system: FGFR1
# FGFR2 = system: FGFR2
# FGFR3 = system: FGFR3
# FGFR4 = system: FGFR4
# FGR = system: FGR
# FLT1 = system: FLT1
# 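Also: KINOMEscan kinase panel screen.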
Structure (SMILES),%Inh (EPHB6) [%],%Inh (ERBB2) [%],%Inh (ERBB3) [%],%Inh (ERBB4) [%],%Inh (ERK1) [%],%Inh (ERK2) [%],%Inh (ERK3) [%],%Inh (ERK4) [%],%Inh (ERK5) [%],%Inh (ERK8) [%],%Inh (ERN1) [%],%Inh (FAK) [%],%Inh (FER) [%],%Inh (FES) [%],%Inh (FGFR1) [%],%Inh (FGFR2) [%],%Inh (FGFR3) [%],%Inh (FGFR4) [%],%Inh (FGR) [%],%Inh (FLT1) [%]
COC(=O)Nc1nc2cc(Oc3ccc(NC(=O)Nc4cc(F)ccc4F)cc3)ccc2[nH]1.Cl [GW701424],5,43,26,27,0,3,8,0,0,0,0,0,0,0,0,0,19,6,9,99
CSc1ccc(-c2cc3ncnc(SCC(=O)O)c3s2)cc1,33,22,7,0,0,19,0,14,2,18,0,0,10,9,5,0,0,0,23,2
Cl.Nc1ncnc2occ(-c3ccc(NC(=O)Nc4cc(C(F)(F)F)ccc4F)cc3)c12 [SB-707548],98.6,44,24,23,0,0,0,8,12,99.2,25,93.7,31,6,74,77,63,71,41,99.5
CCCCCc1nc2c(N)ncnc2n1CCCCC [SKF-97255],6,4,0,0,0,0,0,0,0,29,13,0,13,0,11,0,0,0,7,0
CN(C1=C(c2ccccc2)C(=O)NC1=O)c1ccccc1 [SB-334860],20,29,0,33,1,13,1,44,0,0,20,0,19,0,0,0,24,18,17,0
COc1ccc(CNC(=O)NC2CCN(c3ccnc(Nc4ccc(OC)cc4)n3)C2)cc1 (centres unmarked) [GSK1379727],26,39,10,2,0,0,0,20,0,0,0,0,8,1,0,7,18,0,26,5
CCn1cnc2c(N)ncnc21 [GW345098],25,0,10,0,2,19,0,0,2,5,25,7,0,14,0,7,0,0,12,9
O=C1Cc2cc(Nc3nc(NCc4cccc(S(=O)(=O)C(F)(F)F)c4)ncc3C(F)(F)F)ccc2N1,0,6,9,4,0,9,31,25,0,0,0,0,0,7,0,1,5,0,0,0
O=C(Nc1cccc(-c2nn3ncccc3c2-c2ccnc(Nc3cccc(C(F)(F)F)c3)n2)c1)c1c(F)cccc1F [GSK299495],30,92.1,56,98.4,0,0,7,18,0,0,15,0,24,0,0,0,0,0,95.5,91.5
Cl.Oc1cccc(Nc2ccnc3cc(-c4ccncc4)ccc23)c1 [GW494601],86,0,40,38,0,0,2,26,0,0,21,0,23,0,59,0,12,12,98.1,94.4
